Measured values as given in PubChem BioAssay.
Activity calls are given as the source filed them.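 Rule for the calls, unless noted: active = mean inhibition above 46.68%, the untreated control wells mean plus 3 SD; inactive = the rest.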

Columns and labels:
[1] = biological target: Nuclear receptor coactivator 3 (Homo sapiens) (UniProt Q9Y6Q9); test: NCOA3 GAL4-fusion reporter inhibition – cell-based, luminescence, quadruplicate, confirmation (AID 588792;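 active = mean inhibition over 43.08%, the solvent-only control mean plus 3 SD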;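 note: 0% = DMSO treated cells and 100% = gossypol at 36 µM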); settings: HEK293 GAL4-SRC3 luciferase reporter, at 3.6 µM, stronger effect = higher value
Sequence of Nuclear receptor coactivator 3 (Homo sapiens) (Q9Y6Q9 whole entry, looked up, the tested form may be a part): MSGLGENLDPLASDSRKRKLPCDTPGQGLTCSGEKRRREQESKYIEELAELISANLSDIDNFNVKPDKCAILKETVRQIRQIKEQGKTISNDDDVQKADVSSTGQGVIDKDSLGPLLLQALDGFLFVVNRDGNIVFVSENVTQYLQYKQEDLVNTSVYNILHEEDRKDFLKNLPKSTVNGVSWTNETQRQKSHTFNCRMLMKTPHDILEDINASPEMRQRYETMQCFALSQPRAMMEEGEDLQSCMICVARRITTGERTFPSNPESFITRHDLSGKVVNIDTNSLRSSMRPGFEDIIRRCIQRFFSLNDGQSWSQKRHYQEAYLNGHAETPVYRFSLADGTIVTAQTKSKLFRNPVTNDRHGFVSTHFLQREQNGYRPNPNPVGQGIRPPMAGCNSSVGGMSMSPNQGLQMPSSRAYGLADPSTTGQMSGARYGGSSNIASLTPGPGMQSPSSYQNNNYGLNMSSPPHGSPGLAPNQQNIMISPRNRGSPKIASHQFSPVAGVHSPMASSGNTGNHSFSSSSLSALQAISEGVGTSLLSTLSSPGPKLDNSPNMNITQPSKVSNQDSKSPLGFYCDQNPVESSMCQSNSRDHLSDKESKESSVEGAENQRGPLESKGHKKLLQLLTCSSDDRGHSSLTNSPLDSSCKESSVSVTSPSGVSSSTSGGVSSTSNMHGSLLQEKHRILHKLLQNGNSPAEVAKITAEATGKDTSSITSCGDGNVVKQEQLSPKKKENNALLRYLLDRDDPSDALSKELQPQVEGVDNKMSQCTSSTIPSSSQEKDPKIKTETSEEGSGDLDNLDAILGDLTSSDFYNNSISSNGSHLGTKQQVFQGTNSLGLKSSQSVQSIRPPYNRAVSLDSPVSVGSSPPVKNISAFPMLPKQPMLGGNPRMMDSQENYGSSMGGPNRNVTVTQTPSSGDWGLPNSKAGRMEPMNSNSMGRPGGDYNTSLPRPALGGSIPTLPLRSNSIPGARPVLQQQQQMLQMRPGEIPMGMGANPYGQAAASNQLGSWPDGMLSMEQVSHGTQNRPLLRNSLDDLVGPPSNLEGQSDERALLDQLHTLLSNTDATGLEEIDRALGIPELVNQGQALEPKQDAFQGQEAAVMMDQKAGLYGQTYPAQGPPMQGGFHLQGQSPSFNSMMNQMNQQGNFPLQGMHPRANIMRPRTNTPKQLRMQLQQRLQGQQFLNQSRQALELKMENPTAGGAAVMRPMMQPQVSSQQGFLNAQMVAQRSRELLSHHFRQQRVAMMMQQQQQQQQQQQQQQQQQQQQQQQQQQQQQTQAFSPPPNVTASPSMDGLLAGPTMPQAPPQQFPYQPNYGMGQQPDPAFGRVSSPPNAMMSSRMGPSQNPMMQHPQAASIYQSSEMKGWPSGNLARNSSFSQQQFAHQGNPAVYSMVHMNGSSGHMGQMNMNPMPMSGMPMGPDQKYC

[2] = tested on: transactivating tegument protein VP16 (Human herpesvirus 1), Gal4-VP16 luciferase reporter; test: repression of VP16-driven luciferase reporter – cell-based, luminescence, high throughput, counter-screen for SRC3 inhibitor project (AID 588794; in the data active = inhibition above about 30%); settings: mammalian cells, at 3.6 µM, stronger effect = higher value
[3] = biological target: Nuclear receptor coactivator 1 (Homo sapiens) (UniProt Q15788); test: NCOA1 GAL4-fusion reporter inhibition – cell-based, luminescence, quadruplicate, confirmation (AID 588820); settings: HEK293 GAL4-SRC1 luciferase reporter, at 3.6 µM, stronger effect = higher value;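 note: 0% = DMSO wells and 100% = gossypol 36 µM treated wells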
Sequence of Nuclear receptor coactivator 1 (Homo sapiens) (Q15788 whole entry, looked up, the tested form may be a part): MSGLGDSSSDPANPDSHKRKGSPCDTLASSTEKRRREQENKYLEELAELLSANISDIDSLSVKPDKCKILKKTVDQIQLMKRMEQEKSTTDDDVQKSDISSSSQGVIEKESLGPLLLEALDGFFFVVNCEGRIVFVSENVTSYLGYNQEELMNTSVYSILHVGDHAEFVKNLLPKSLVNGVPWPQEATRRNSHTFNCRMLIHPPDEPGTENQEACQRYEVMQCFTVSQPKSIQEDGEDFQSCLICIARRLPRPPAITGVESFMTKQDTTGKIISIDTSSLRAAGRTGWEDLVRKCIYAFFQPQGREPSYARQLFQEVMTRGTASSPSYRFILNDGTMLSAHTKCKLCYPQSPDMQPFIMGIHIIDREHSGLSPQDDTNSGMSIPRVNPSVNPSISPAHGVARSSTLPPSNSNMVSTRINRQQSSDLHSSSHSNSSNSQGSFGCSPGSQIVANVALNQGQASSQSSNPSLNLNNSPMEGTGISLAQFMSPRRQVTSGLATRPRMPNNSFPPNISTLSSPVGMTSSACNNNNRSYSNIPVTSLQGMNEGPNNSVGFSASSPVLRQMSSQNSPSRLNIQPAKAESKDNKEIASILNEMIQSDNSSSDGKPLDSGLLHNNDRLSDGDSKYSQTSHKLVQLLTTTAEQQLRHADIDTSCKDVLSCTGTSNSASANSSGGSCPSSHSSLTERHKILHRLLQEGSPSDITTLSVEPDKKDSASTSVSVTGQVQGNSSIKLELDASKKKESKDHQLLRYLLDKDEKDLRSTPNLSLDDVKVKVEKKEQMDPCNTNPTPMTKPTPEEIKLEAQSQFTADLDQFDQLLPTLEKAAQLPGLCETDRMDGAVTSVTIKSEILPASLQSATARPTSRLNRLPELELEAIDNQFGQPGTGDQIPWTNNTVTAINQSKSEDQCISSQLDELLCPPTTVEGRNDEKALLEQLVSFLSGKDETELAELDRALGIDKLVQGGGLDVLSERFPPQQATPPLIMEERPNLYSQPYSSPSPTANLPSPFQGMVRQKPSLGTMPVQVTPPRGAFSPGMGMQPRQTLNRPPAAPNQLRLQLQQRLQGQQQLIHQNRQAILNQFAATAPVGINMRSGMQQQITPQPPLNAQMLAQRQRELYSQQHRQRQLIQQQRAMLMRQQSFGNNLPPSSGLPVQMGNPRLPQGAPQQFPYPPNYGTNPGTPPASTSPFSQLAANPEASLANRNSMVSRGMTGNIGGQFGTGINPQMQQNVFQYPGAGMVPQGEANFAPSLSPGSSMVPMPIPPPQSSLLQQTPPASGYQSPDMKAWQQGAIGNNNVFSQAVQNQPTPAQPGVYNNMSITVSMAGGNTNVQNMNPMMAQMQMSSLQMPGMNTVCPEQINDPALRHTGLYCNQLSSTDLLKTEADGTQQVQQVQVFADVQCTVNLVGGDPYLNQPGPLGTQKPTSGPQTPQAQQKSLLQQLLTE

[4] = repression of VP16-driven luciferase reporter – cell-based, luminescence, high throughput, counter-screen for SRC1 inhibitor project (AID 588824; in the data active = inhibition above about 25%); settings: cell-based VP16 transactivation luciferase luminescence; at 3.6 µM; stronger effect = higher value
[5] = tested on: transactivating tegument protein VP16 (Human herpesvirus 1); test: compounds suppressing VP16-driven luciferase signal – cell-based, luminescence, single concentration, counter-screen for SRC2 inhibitor project (AID 652007; in the data active = inhibition above about 36%); settings: cell-based VP16 transactivation luciferase reporter, at 8.9 µM, stronger effect = higher value
[6] = biological target: Nuclear receptor coactivator 2 (Homo sapiens) (UniProt Q15596); test: inhibition of GAL4-SRC2 driven luciferase expression – cell-based, luminescence, HEK293, triplicate, confirmation (AID 652008;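 active = mean inhibition above 46.5%, the solvent-only control mean plus 3 SD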;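 note: 0% = DMSO-treated cells and 100% = Gossypol at 36 µM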); settings: HEK293 GAL4-SRC2 luciferase reporter, at 8.9 µM, stronger effect = higher value
Sequence of Nuclear receptor coactivator 2 (Homo sapiens) (Q15596 whole entry, looked up, the tested form may be a part): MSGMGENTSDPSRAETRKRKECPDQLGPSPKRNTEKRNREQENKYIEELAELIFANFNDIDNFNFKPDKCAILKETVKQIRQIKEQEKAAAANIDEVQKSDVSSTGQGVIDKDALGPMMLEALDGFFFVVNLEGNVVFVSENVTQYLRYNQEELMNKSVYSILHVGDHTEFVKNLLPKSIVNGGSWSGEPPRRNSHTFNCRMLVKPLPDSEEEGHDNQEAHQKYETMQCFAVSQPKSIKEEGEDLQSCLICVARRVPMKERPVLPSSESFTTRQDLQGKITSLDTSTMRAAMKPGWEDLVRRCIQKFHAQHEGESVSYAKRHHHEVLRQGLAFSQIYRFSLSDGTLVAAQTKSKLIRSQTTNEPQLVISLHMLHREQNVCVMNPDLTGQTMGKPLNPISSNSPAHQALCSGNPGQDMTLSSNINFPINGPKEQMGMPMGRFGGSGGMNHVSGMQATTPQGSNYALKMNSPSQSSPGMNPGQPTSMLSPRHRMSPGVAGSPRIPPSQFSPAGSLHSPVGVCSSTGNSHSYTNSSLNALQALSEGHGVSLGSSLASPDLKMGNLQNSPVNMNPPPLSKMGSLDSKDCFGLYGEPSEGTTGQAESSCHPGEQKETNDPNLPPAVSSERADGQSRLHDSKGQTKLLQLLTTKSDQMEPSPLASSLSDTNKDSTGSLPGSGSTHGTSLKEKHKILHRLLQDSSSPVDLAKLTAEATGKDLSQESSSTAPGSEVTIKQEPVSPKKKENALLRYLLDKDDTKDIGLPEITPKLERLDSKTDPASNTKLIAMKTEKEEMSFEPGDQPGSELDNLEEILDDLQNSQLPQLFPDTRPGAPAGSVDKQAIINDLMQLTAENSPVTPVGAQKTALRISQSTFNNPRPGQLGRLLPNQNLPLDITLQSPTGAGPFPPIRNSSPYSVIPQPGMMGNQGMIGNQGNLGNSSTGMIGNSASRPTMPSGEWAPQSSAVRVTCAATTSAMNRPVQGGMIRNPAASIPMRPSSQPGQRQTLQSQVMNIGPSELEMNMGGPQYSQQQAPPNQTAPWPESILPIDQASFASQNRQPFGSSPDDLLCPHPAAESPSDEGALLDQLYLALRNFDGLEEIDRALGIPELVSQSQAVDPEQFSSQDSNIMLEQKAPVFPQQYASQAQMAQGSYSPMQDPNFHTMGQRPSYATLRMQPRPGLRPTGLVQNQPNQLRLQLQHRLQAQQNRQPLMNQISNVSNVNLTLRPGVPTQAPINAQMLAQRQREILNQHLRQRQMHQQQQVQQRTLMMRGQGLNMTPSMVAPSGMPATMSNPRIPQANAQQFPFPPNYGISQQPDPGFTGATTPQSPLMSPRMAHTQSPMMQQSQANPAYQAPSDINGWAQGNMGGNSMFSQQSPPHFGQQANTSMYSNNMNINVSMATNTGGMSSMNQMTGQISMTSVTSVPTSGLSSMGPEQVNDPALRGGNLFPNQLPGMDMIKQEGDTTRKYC

[7] = biological target: Nuclear receptor subfamily 5 group A member 2 (Homo sapiens) (UniProt O00482); test: NR5A2 activity suppression in reporter cells – cell-based, luminescence, confirmation (AID 651613; in the data active = inhibition above about 42%;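 note: HEK293T cells co-transfected with LRH-1 and StAR promoter luciferase reporter; 0% = vehicle wells and 100% = parental cells lacking receptor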); settings: cell-based LRH-1 luciferase reporter, inverse agonism; at 3.6 µM; stronger effect = higher value
Sequence of Nuclear receptor subfamily 5 group A member 2 (Homo sapiens) (O00482 whole entry, looked up): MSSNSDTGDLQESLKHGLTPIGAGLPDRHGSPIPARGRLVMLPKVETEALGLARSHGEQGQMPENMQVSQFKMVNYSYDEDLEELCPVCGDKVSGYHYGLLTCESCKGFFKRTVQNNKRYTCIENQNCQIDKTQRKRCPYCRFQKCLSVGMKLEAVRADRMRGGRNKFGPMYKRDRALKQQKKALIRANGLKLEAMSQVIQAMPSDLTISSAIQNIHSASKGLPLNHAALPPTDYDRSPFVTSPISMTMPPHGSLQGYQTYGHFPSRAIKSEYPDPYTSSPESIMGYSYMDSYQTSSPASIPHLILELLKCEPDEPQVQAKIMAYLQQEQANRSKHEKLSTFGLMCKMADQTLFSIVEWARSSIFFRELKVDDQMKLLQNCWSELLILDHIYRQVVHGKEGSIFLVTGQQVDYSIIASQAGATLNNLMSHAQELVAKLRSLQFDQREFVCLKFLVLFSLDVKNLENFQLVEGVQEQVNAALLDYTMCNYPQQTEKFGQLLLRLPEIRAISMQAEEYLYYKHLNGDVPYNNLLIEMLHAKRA

[8] = biological target: Steroidogenic factor 1 (Homo sapiens) (UniProt Q13285); test: inverse agonism at SF1 nuclear receptor – cell-based, luminescence, high throughput, counter-screen for LRH-1 inverse agonist project (AID 651614; in the data active = inhibition above about 44%;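 note: cells cotransfected with StAR promoter reporter and SF1 expression vector; 0% = vehicle on cells with receptor and 100% = vehicle on cells lacking receptor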); settings: cell-based SF1 luciferase reporter, at 3.6 µM, stronger effect = higher value

Measured: inhibition

O=C(CCCN1C(=O)/C(=C/c2ccccc2Cl)SC1=S)NNC(=O)c1ccc(Cl)cc1Cl
active: [1] 55% | [2] 32.6% | [4] 33% | [5] 76.7% | [6] 92.4%
inactive: [3] 37.1%

Brc1cccc(CSc2nnc(-c3ccncc3)o2)c1
inactive: [3] 44.4% | [5] 0.08% | [6] 27.6%
active: [1] 45.8% | [2] 35.2% | [4] 26.9%

Cc1nnc(SCC(=O)N2CCC(c3noc4ccc(F)cc34)CC2)s1
active: [1] 85.1% | [2] 48.4% | [3] 69.4% | [4] 45.1%
inactive: [5] 6.59% | [6] 44.8%

CCCCN(c1ccccc1)c1ncnc(N)c1[N+](=O)[O-]
inactive: [5] 17.4% | [6] 44.7%
active: [1] 72.2% | [2] 57.6% | [3] 64.5% | [4] 48.5%

COc1ccc(-n2c(C)c(C(C)=O)c3cc(O)ccc32)cc1
inactive: [5] -5.76%
active: [1] 76.1% | [2] 55.6% | [3] 64.1% | [4] 56.6% | [6] 54%

O=C(Nc1ccccc1Oc1ccccc1)c1cc([N+](=O)[O-])ccc1Cl
inactive: [2] 24.8% | [3] 24.8% | [5] 21.9%
active: [1] 52.5% | [4] 33.9% | [6] 50.4%

C[C@H]1O[C@@H](O[C@H]2[C@@H](O)C[C@H](O[C@H]3[C@@H](O)C[C@H](O[C@H]4CC[C@@]5(C)[C@H](CC[C@@H]6[C@@H]5C[C@@H](O)[C@]5(C)[C@@H](C7=CC(=O)OC7)CC[C@]65O)C4)O[C@@H]3C)O[C@@H]2C)C[C@H](O)[C@@H]1O
active: [1] 96.8% | [2] 88.6% | [3] 80.6% | [4] 87.5% | [7] 110% | [8] 97.7% | [5] 70.2% | [6] 55.2%

CCN(CC)c1ccc(/C=N/NC(=O)c2nnn(-c3nonc3N)c2C(C)C)c(O)c1
inactive: [5] -10.2% | [6] 29.9%
active: [1] 77.3% | [2] 72.6% | [3] 68.7% | [4] 65.5%

O=C(N/N=C/c1cc([N+](=O)[O-])ccc1O)NC12CC3CC(CC(C3)C1)C2
inactive: [1] 19% | [2] 15.1% | [3] -3.01% | [4] 10.3% | [5] -0.05% | [6] 42.3%

COc1ccc(/C=C2/SC(=S)N(CCCC(=O)Nc3ccccc3C(=O)O)C2=O)cc1
active: [5] 66.5% | [6] 72.3%
inactive: [1] 22% | [2] 11.6% | [3] -7.34% | [4] 7.32%

Cc1nc2sc(C(N)=O)c(N)c2c2c1CCCC2
inactive: [5] 6.77%
active: [1] 79.4% | [2] 47.5% | [3] 69% | [4] 51% | [6] 61.5%

COC(=O)Cc1[nH]n(-c2nc3ccccc3s2)c(=O)c1C(C)=Nc1ccc(OC)cc1
active: [1] 85.2% | [2] 78.4% | [3] 71.8% | [4] 73.8% | [5] 91.5% | [6] 93.9%

O=C(Nc1cccc(C(F)(F)F)c1)Nc1nnc([C@@H]2C[C@H](O)[C@@H](CO)O2)s1
inactive: [2] 21.6% | [3] 29.3% | [4] 20.7% | [5] 1.58% | [6] 29.1%
active: [1] 49%

Cc1nc2cc(N3CCN(C)CC3)c(NC(=O)Cc3ccccc3)cc2c(=O)n1Cc1ccccc1
inactive: [1] 17.6% | [2] 10.3% | [3] -11.5% | [4] -3.19% | [5] 4.08% | [6] 34.5%

Clc1ccc(CSc2nnc(-c3ccncc3)o2)cc1
active: [1] 48.3% | [2] 30.9% | [4] 32.8%
inactive: [3] 43.3% | [5] -11.8% | [6] 28.8%

CC(C)(C)c1ccc(Oc2ccc(N)cn2)cc1
inactive: [1] 39.6% | [2] 20.4% | [3] 2.49% | [4] 18.6%
active: [5] 69% | [6] 88.9%

Cc1csc(SCC(=O)Nc2cccc3nsnc23)n1
inactive: [5] -58.8% | [6] 19.4%
active: [1] 66.3% | [2] 35.1% | [3] 57.9% | [4] 37.7%

COCCn1c(C)cc(C(=O)CSc2nnnn2C2CCCC2)c1C
active: [6] 51.9%
inactive: [1] -7.91% | [2] -5.21% | [3] -99.2% | [4] -66.8% | [5] -19.6%

COc1ccc(-n2c(C)c([N+](=O)[O-])c3ccc(O)c(CN(C)C)c32)cc1
inactive: [5] 24.3%
active: [1] 84.5% | [2] 61.8% | [3] 73.1% | [4] 61.4% | [6] 52%

Cc1ccccc1C(=O)N1CCN(c2ccc(NC(=O)CSc3ccc(Cl)cc3)cc2)CC1
inactive: [5] 18.4%
active: [1] 46.2% | [2] 45.8% | [3] 46.8% | [4] 38.8% | [6] 51.5%
